# In the library only some 1.6% were active in any assay of this set; here they are far more common.
# KCNQ2 enhance = KCNQ2 (rat) channel potentiation | CHO-K1 KCNQ2, FluxOR thallium flux fluorescence; active compounds read high | AID 2239 | 0.54% of 310,000 active | B-score at 10 µM | O88943;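 active = fluorescence ratio B-score at least 3 SD of library B-scores, with initial fluorescence B-score within 3 of them, cut at about 5.3 in these data; same plate scores as AID 2156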;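 note: B-score of peak minus minimum over baseline fluorescence ratio after K+ and Tl+ stimulus; positive B-score means potentiation of KCNQ2 with more thallium influx and brighter signal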
# KCNQ2 block = blocks the rat KCNQ2 potassium channel; O88943; AID 2156; CHO-K1 KCNQ2, FluxOR thallium flux, 20 min; active compounds read low; 1.1% of 310,000 active; B-score at 10 µM;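 active = fluorescence ratio B-score at most minus 3 library SDs, with starting brightness B-score within 2 library SDs, cut at about -5.5 in these data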
# Starred values were filed as active, the others as inactive; i = inactive; / = not tested or not shown.
SMILES,KCNQ2 enhance,KCNQ2 block
O=C(NCc1ccncc1)C(=O)Nc1nc(C23CC4CC(CC(C4)C2)C3)cs1,0.15,i
Cc1ccc(C(OCC(O)CN2CCCCC2CO)c2ccccc2)cc1 (stereo not drawn),0.03,i
Cc1nc2c(-c3ccc(F)cc3)c(C)nn2c(C)c1CCC(=O)N1CCC(Cc2ccccc2)CC1,-6.06,-6.06*
C(=N\n1cnnc1)/c1ccccn1,/,i
CCOc1ccc(N2CC(C(=O)NCCc3c[nH]c4ccc(C)cc34)CC2=O)cc1 (stereo not drawn),0.92,i
COc1ccc(C(=O)Nc2ccccc2N2CCOCC2)cc1Br,-6.29,-6.29*
CN(C)CCNC(=O)C1CCN(S(=O)(=O)c2ccc3ccccc3c2)CC1,0.02,i
CCCCC(=O)Nc1ccccc1N1CCOCC1,1.57,i
Cc1noc(C)c1COc1ccc(C(=O)OCc2nnc(-c3ccc(Cl)cc3)o2)cc1,-7.63,-7.63*
O=C(NC1CC(=O)N(c2ccc(Cl)cc2)C1)C1CC1 (stereo not drawn),0.07,i
CCOC(=O)CCn1cc(F)c(=O)n(Cc2ccccc2)c1=O,1.04,i
CC1(C)Cc2c(cnn2-c2ccccc2)C(NC(=O)CCN2CCCC2=O)C1 (stereo not drawn),1.04,i
CC(C)c1ccc(C(=O)NCCCN2CCOCC2)cc1,/,i
COC(=O)c1sccc1NC(=O)c1c(C)c(-c2cccc(Cl)c2)nc2ccccc12,-5.74,-5.74*
COc1ccccc1CNC(=O)c1nccnc1CO,0.51,i
Clc1ccc(C2=C3CCCCn4c(-c5ccccc5)c[n+](c43)C2)cc1,-6.41,-6.41*
Cc1cccc(OCc2n(CC(=O)OC3CC(C)CCC3C(C)C)c3ccccc3[n+]2C)c1 (stereo not drawn),-6.28,-6.28*
O=C(N=C1SCC(=O)N1c1ccccc1Cl)c1ccccc1,0.54,i
O=S(=O)(c1ccc2oc(=S)[nH]c2c1)N1CCCCC1,/,i
Cc1oc2c(c1C(=O)c1ccccc1)C(=O)C(=O)c1ccccc1-2,-7.18,-7.18*
c1ccc(-c2nc3ccccc3[nH]2)nc1,/,i
CC1CCCCN1C(=O)CSc1nc2c(c(=O)n(C)c(=O)n2C)n1C (stereo not drawn),0.54,i
CC1CCN(CCCNC(=O)c2ccc3c(=O)n(Cc4ccc(Cl)cc4)c(=S)[nH]c3c2)CC1,-5.88,-5.88*
CC(=O)c1ccc(NC(=O)CCn2c(=S)oc3ccccc32)cc1,1.05,i
C/C(=N\NC(=O)OC(C)(C)C)c1ccccc1Br,/,i
SMILES,KCNQ2 enhance,KCNQ2 block
CCOC(=O)c1c(CSc2ccccc2)n(C)c2cc(Br)c(O)c(CN(C)C)c12,/,i
Fc1cccc(CSc2ccc(-c3ccc4c(c3)OCO4)nn2)c1,/,i
COc1ccc(CNC(=O)CCS(=O)(=O)c2ccc3c(c2)NC(=O)CS3)cc1,1.28,i
CC(C)(C)C(=O)[C@H]1[C@H](c2ccccc2)[C@@]2(N=C(c3ccccc3)OC2=O)C2c3ccccc3C=NN21 (stereo partly drawn),-6.2,-6.2*
CCCCS(=O)CC(COc1ccc(Cl)cc1)OC(=O)c1ccccc1 (stereo not drawn),-5.84,-5.84*
C=C1CCN([C@@H](Cc2ccccc2)C(=O)NCc2ccccc2)S(=O)(=O)c2ccccc21,/,i
COC(=O)CCC(=O)Nc1cccc2ccccc12,0.28,i
CC(C)Cc1ccc(CN2CCCC(NC(=O)c3nn(C)c(=O)c4ccccc34)C2)cc1 (stereo not drawn),-7.79,-7.79*
Cc1nn(-c2ccc(N3CCOCC3)nn2)c(C)c1CCC(=O)NCc1ccccc1F,/,i
O=c1nc(SCc2c(F)cccc2Cl)nc(-c2ccc(Cl)cc2)[nH]1,2.89,i
COc1ccc(CN(C(=O)CSc2nnc(-c3ccccc3C)o2)c2ccc(F)cc2)cc1,-6.42,-6.42*
CC(=O)N1CCN(c2cc(N3CCc4ccccc4C3)c(F)cc2[N+](=O)[O-])CC1,-5.61,-5.61*
CC1CN(C/C(=N\O)C23CC4CC(CC(C4)C2)C3)CC(C)O1 (stereo not drawn),0.32,i
COc1ccc(CNCCC(c2ccccc2)c2ccc3c(c2)OCO3)cc1 (stereo not drawn),/,i
COc1ccc2nc(/N=C/c3c(C)[nH]n(-c4ccc(C)cc4C)c3=O)sc2c1,20.3*,i
COC(=O)C1CN(C(=O)COc2ccc(Cl)cc2C)c2ccccc2O1 (stereo not drawn),-6.97,-6.97*
O=C(NC1CCN(C(=O)c2cccs2)CC1)c1ccccc1,/,i
CCCOC(=O)/C(=C\C=C\c1ccccc1)NC(=O)c1ccccc1,/,i
O=C(Cc1csc(NC(=O)Nc2cccc(Cl)c2)n1)NC1CCCC1,0.36,i
Cc1ccc(Cc2c(C)[nH]c(=S)[nH]c2=O)cc1,/,i
C/C(=N/NC(=O)CN(c1ccccc1)S(=O)(=O)c1ccccc1)c1ccccc1O,/,i
CC(NC(=O)COc1cccnc1[N+](=O)[O-])c1ccc(Cl)cc1 (stereo not drawn),/,i
CC(C)OP(=O)(OC(C)C)C(NC(=O)c1ccc(Br)cc1)c1ccccc1 (stereo not drawn),-7.95,-7.95*
